Experimental data published in PubChem BioAssay AID1159580 (chemical genetic matrix, 2015).
Out of some 5,500 compounds screened, about 2,000 (36%) were called active. About 18% were inconclusive and are not listed. Rule as the data show it: active = normalized growth mostly below about 0.91 (no sharp cut-off); inconclusive = no clear call, values can overlap the other calls; inactive = mostly above about 0.92. The list shows a part of the results.

Assay: chemical genetic growth profiling, strain panel (AID 1159580);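 also: tested at 20 µM; growth read once vehicle control cultures reached saturation at 30 °C; 1 = growth at the plate median or of vehicle wells; lower values mean less growth of the strain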
Conditions: S. cerevisiae deletion strains, growth OD
[1] = locus YAL040C, strain CLN3, active compounds read low
[2] = locus YDR363W, strain ESC2, active compounds read low
[3] = locus YER002W, strain NOP16, active compounds read low
[4] = locus YGR078C, strain PAC10, active compounds read low
[5] = locus YMR263W, strain SAP30, active compounds read low
[6] = locus YMR307W, strain GAS1, active compounds read low
[7] = locus YNL128W, strain TEP1, active compounds read low
[8] = locus YNL175C, strain NOP13, active compounds read low
[9] = locus YNL197C, strain WHI3, active compounds read low
[10] = locus YNL224C, strain SQS1, active compounds read low
[11] = locus YOR083W, strain WHI5 (second series), active compounds read low
[12] = locus YPL241C, strain CIN2, active compounds read low

Measured: normalized growth

CC(=O)O[C@]1(C(C)=O)CC[C@H]2[C@@H]3C=C(Cl)C4=CC(=O)[C@@H]5C[C@@H]5[C@]4(C)[C@H]3CC[C@@]21C
inactive: [1] 0.994 | [2] 0.976 | [3] 1.02 | [4] 0.985 | [5] 0.993 | [6] 0.975 | [7] 0.993 | locus YNL153C, strain GIM3, active compounds read low 1.05 | [8] 1.03 | [9] 0.966 | [10] 0.975 | locus YNL322C, strain KRE1, active compounds read low 0.988 | [11] 0.979 | locus YPL055C, strain LGE1, active compounds read low 1 | [12] 1

Nc1nc2c(ncn2COC(CO)CO)c(=O)[nH]1
inactive: [1] 1.05 | locus YCL061C, strain MRC1 (second series), active compounds read low 1.01 | locus YDR150W, strain NUM1, active compounds read low 1.01 | [2] 1.03 | [3] 1.01 | [4] 0.999 | [5] 1.01 | [6] 0.99 | [7] 0.992 | [8] 1.01 | [9] 1.01 | [10] 0.997 | [11] 1.03 | [12] 1.01

COc1cc2c(cc1OC)-c1c(oc3cc(O)cc(O)c3c1=O)CO2
inactive: locus YAL021C, strain ccr4, active compounds read low 1.02 | locus YAL026C, strain drs2, active compounds read low 1.01 | locus YAL030W, strain snc1, active compounds read low 1.01 | locus YBL061C, strain skt5, active compounds read low 1.01 | locus YBR009C, strain hhf1, active compounds read low 1.02 | locus YBR023C, strain chs3, active compounds read low 1.02 | locus YBR171W, strain sec66, active compounds read low 1.03 | locus YBR231C, strain swc5, active compounds read low 1.02 | locus YBR279W, strain paf1, active compounds read low 1.02 | locus YCL011C, strain gbp2, active compounds read low 1.01 | locus YCL016C, strain dcc1, active compounds read low 1.02 | locus YCL061C, strain MRC1, active compounds read low 1.01 | locus YCL069W, strain vba3, active compounds read low 1.01 | locus YCR088W, strain abp1, active compounds read low 1.02 | locus YDL005C, strain med2, active compounds read low 1.04 | locus YDL040C, strain nat1, active compounds read low 1.01 | locus YDR001C, strain nth1, active compounds read low 1.01 | locus YDR069C, strain doa4, active compounds read low 1.02 | locus YDR137W, strain rgp1, active compounds read low 1 | locus YDR159W, strain sac3, active compounds read low 1.04 | locus YDR195W, strain ref2 1.04 | locus YDR297W, strain sur2, active compounds read low 1.02 | locus YDR334W, strain swr1, active compounds read low 1.01 | locus YDR335W, strain msn5, active compounds read low 1.03 | locus YDR392W, strain spt3, active compounds read low 1.01 | locus YEL003W, strain gim4, active compounds read low 1.02 | locus YEL037C, strain rad23, active compounds read low 1.01 | locus YEL061C, strain CIN8 (second series), active compounds read low 1.01 | locus YER015W, strain faa2, active compounds read low 1.02 | locus YER016W, strain bim1, active compounds read low 1.01 | locus YER111C, strain swi4, active compounds read low 1.03 | locus YER155C, strain BEM2 (second series), active compounds read low 1.03 | locus YFR010W, strain ubp6, active compounds read low 1.02 | locus YGL167C, strain pmr1, active compounds read low 1.02 | locus YGL173C, strain kem1, active compounds read low 1.03 | locus YGL227W, strain vid30, active compounds read low 1.03 | locus YGL240W, strain doc1, active compounds read low 1.02 | locus YGL253W, strain hxk2, active compounds read low 1.02 | locus YHR013C, strain ard1, active compounds read low 1.01 | locus YHR027C, strain rpn1, active compounds read low 1.03 | locus YHR030C, strain SLT2, active compounds read low 1.05 | locus YHR079C, strain IRE1, active compounds read low 1.04 | locus YHR142W, strain chs7, active compounds read low 1.01 | locus YJL092W, strain hpr5, active compounds read low 1.02 | locus YJL095W, strain BCK1 (second series), active compounds read low 1.01 | locus YJL095W, strain BCK1, active compounds read low 1.05 | locus YJL115W, strain asf1, active compounds read low 1.01 | locus YJL129C, strain trk1, active compounds read low 1.03 | locus YJL154C, strain vps35, active compounds read low 1.02 | locus YJL164C, strain tpk1, active compounds read low 0.995 | locus YJL166W, strain qcr8, active compounds read low 1.01 | locus YJL187C, strain SWE1, active compounds read low 1.02 | locus YJR066W, strain TOR1, active compounds read low 0.999 | locus YKL160W, strain elf1, active compounds read low 1.02 | locus YKR026C, strain gcn3, active compounds read low 1.02 | locus YKR091W, strain srl3, active compounds read low 1.02 | locus YLL001W, strain dnm1, active compounds read low 1.02 | locus YLL026W, active compounds read low 1.01 | locus YLL041C, strain sdh2, active compounds read low 0.973 | locus YLR027C, strain aat2, active compounds read low 1.01 | locus YLR113W, strain HOG1, active compounds read low 1.08 | locus YLR221C, strain rsa3, active compounds read low 1.02 | locus YLR258W, strain gsy2, active compounds read low 1.02 | locus YLR262C, strain YPT6 (second series), active compounds read low 1.01 | locus YLR320W, strain mms22, active compounds read low 1.03 | locus YLR342W, strain FKS1, active compounds read low 1.02 | locus YLR357W, strain rsc2, active compounds read low 1.01 | locus YLR370C, strain arc18, active compounds read low 1.02 | locus YLR384C, strain iki3, active compounds read low 1.03 | locus YML120C, strain ndi1, active compounds read low 1.01 | locus YMR058W, strain fet3, active compounds read low 1.02 | locus YMR125W, strain sto1, active compounds read low 1.02 | locus YMR129W, active compounds read low 1.02 | locus YMR205C, strain PFK2, active compounds read low 1.02 | locus YMR231W, strain pep5, active compounds read low 1.02 | locus YNL071W, strain lat1, active compounds read low 1.01 | locus YNL183C, strain NPR1, active compounds read low 0.988 | locus YNL209W, strain ssb2, active compounds read low 1.02 | locus YNL248C, strain rpa49, active compounds read low 1.02 | locus YNL322C, strain KRE1 (second series), active compounds read low 1.02 | locus YNR049C, strain mso1, active compounds read low 1.02 | locus YOR001W, strain rrp6, active compounds read low 1.04 | locus YOR070C, strain gyp1, active compounds read low 1.02 | locus YOR080W, strain dia2, active compounds read low 1.02 | locus YOR083W, strain WHI5, active compounds read low 1 | locus YOR106W, strain vam3, active compounds read low 1.05 | locus YOR231W, strain MKK1, active compounds read low 1.05 | locus YOR265W, strain rbl2, active compounds read low 1.01 | locus YOR270C, strain vph1, active compounds read low 1.02 | locus YOR290C, strain snf2, active compounds read low 1.02 | locus YPL051W, strain arl3, active compounds read low 1 | locus YPL078C, strain atp4, active compounds read low 1.02 | locus YPL106C, strain sse1, active compounds read low 1.02 | locus YPL240C, strain hsp82, active compounds read low 1.02 | locus YPL256C, strain CLN2, active compounds read low 1.05
